Screening results as filed in PubChem BioAssay.
Hits are enriched below; roughly 12% of the tested compounds scored in any of these assays.
JMJD2A Tudor inh = qHTS Assay for Inhibitors of JMJD2A-Tudor Domain; Potency, µM (top dose mostly 114 µM), for inactives: top-dose activity change, negative = inhibition, hits mostly inhibitors; 390,000 tested, 4.4% active; AlphaScreen JMJD2A-Tudor / H3K4me3 peptide binding; Lysine-specific demethylase 4A (Homo sapiens), O75164; AID 504339, 2011; note: % is set by controls: 0 for no effect and ±100 for the full control effect; nearly all actives have a fitted effect of over 50% in size
Sfp PPTase inh = qHTS Assay for Inhibitors of Bacillus subtilis Sfp phosphopantetheinyl transferase (PPTase) | 4'-phosphopantetheinyl transferase ffp (Bacillus subtilis), Q9F4F7 | Biochemical Sfp PPTase activity, qHTS | Potency, µM, for inactives: largest response in the series, negative = inhibition, usual class: inhibitors | 310,000 tested, 3.5% active | AID 1490, 2009;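 note: the enzyme is Sfp with the accession as filed and its product quenches rhodamine fluorescence; 0% = enzyme reaction without inhibitor and -100% = no enzyme wells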
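After 15 min at room temperature with compound, 15 nM Sfp received 5 uM rhodamine-CoA plus 12.5 uM BHQ-2-ybbR (50 mM Hepes pH 7.6, 10 mM MgCl2). Rate came from the fluorescence difference over 30 min, ex 525/em 598 nm.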
PLK1 PBD block = qHTS for Inhibitors of PLK1-PDB (polo-like kinase 1 - polo-box domain): Primary Screen; Plk1 PBD binding of FITC phosphopeptide, fluorescence polarization; Potency, µM, without a hit: max response, negative = inhibition, most hits filed as inhibitors; 360,000 tested, 2.8% active; note: series mostly up to about 57 µM; % is set by controls: 0 for no effect and ±100 for the full control effect; nearly all actives have a fitted effect of over 65% in size
G9a inh = qHTS Assay for Inhibitors of Histone Lysine Methyltransferase G9a; Histone-lysine N-methyltransferase EHMT2 (Homo sapiens), Q96KQ7; G9a H3K9 monomethylation, AlphaScreen, 2 h; Potency, µM (top dose mostly 102 µM), for the others: at the highest dose activity, negative = inhibition, hits mostly inhibitors; 350,000 tested, 8.8% active; note: % is set by controls: 0 for no effect and ±100 for the full control effect; nearly all actives have a fitted effect of over 75% in size
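G9a (20 nM) was preincubated 15 min with compound, then reacted 2 h at room temperature with 500 nM biotin-H3K9 peptide and 20 µM SAM. Monomethyl-H3K9 detected by AlphaScreen using anti-H3K9me1 antibody.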
HP1b binding inh = HTS for Inhibitors of HP1-beta Chromodomain Interactions with Methylated Histone Tails | Chromobox protein homolog 1 (Homo sapiens), P83916 | AlphaScreen HP1-beta / biotin-H3K9me3 peptide binding | Potency, µM (doses to about 114 µM), inactives show at the highest dose activity change, negative = inhibition, most hits filed as inhibitors | 390,000 tested, 0.56% active; note: nearly all actives have a fitted effect of over 70% in size
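Compound inhibition of the preformed complex between 50 nM HP1-beta and 50 nM biotinylated H3K9me3 peptide was read by AlphaScreen. Buffer was PBS pH 7.4 with 0.01% Tween-20. Incubations ran 30 min at room temperature, with 10 ug/mL donor/acceptor beads.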
BAZ2B inh = qHTS Assay for Inhibitors of BAZ2B; Bromodomain adjacent to zinc finger domain protein 2B (Homo sapiens), Q9UIF8; AlphaScreen BAZ2B-H3K14Ac peptide displacement; Potency, µM (titrated, usually from 114 µM), inactives show at the top dose activity change, negative = inhibition, hits mostly inhibitors; 360,000 tested, 4.4% active; note: % is set by controls: 0 for no effect and ±100 for the full control effect; nearly all actives have a fitted effect of over 60% in size
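Compounds, titrated to a top concentration of 110 uM, were incubated 30 min at room temperature with preformed BAZ2B/acetyl-K14 H3 peptide complex (50 nM each). Proximity signal was measured by AlphaScreen after 20 min with beads.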
Numbers without * were called inactive; u = inconclusive; x = no result given; ! = not confirmed by another sample; [ ] = another dose, or the depositor's remark. Calls come from the whole dose curve; as a rule, active = well fitted curve in the direction sought with a large enough effect; inconclusive = small, poorly fitted or top-dose-only effect, or another doubt; inactive = no such curve, though single readings can be large; an effect the other way counts as inactive or inconclusive. Potency is the fitted concentration of half-maximal effect.

SMILES | JMJD2A Tudor inh | Sfp PPTase inh | PLK1 PBD block | G9a inh | HP1b binding inh | BAZ2B inh
O=C(NNS(=O)(=O)c1ccccc1)c1sccc1-n1cccc1 | -10.4% | 3.3% | -5.7% | -11.1% | 33.7% | u
Oc1ccccc1C1=NN(c2ccccc2)C(c2ccc(F)cc2)C1 (centres undefined) | 219.6% | -3.8% | -3.4% | 385.6% | 290.8% | 139.9%
COc1ccccc1C(=O)n1nc(-c2ccccc2)nc1NCc1ccc(Cl)cc1 | -5.2% | x | x | 4.6%[59 µM] | 53.5% | 5.1%
COc1ccc(OC)c(-n2c(SCC(=O)N3CCc4ccccc43)nc3c(c2=O)SCC3)c1 | -22.9% | 10.1% | 0.4% | -3.8%[59 µM] | 26.2% | -1.1%
COc1cccc(/C=C2\SC(=O)N(CCC(=O)N3CCC(C(=O)O)CC3)C2=O)c1 | -12.4% | 2.1% | -6.4% | 70.8µM* | 39.8% | u
COC(=O)c1c(NC(=O)COc2ccc(Cl)cc2C)sc2c1CCCCC2 | -9.2% | x | x | 7.94µM* | -16.6% | -10.0%
O=C1CCC(C(=O)OCC(=O)N2N=C3/C(=C/c4ccccc4)CCCC3C2c2ccccc2)N1 (centres undefined) | u | -24.3% | -4.6% | 56.2µM* | -1.0% | u
COc1ccc(C(=O)CSc2n[nH]c(-c3ccco3)n2)cc1 | -12.0% | u | -6.5% | u | 13.7% | -2.6%
Cc1ccc(CN(Cc2cc3cc(C)ccc3[nH]c2=O)Cc2nnnn2Cc2ccccc2)cc1 | -12.3%[57.1 µM] | x | x | x | 2.6%[57 µM] | x
O=C1CCCc2c1[nH]c1ccccc21 | -25.7% | 8.0% | -3.7% | u | -0.5% | 10.6%
Cc1nnc(SCC2=C(C(=O)O)N3C(=O)C(NC(=O)Cn4nc(C(F)F)cc4C)C3SC2)s1 (centres undefined) | 25.1µM* | 79.4µM* | u | 14.1µM* | 10.2% | 50.1µM*
Cc1cc(OCC(=O)N(Cc2ccc(N(C)C)cc2)C2CCS(=O)(=O)C2)cc(C)c1Cl (centres undefined) | 39.8µM* | x | x | u | -25.2% | 10µM*
CCN1CCN(C(=S)c2ccc(Cl)c(Cl)c2)CC1 | -32.3% | 15.8µM* | 10.6µM* | 2.51µM* | -29.9% | -33.5%
Cc1ccc(NC(=O)CSc2nnc(-c3cnccn3)n2Cc2ccco2)cc1 | -10.4% | 20µM* | 1.0% | -31.7%[12.7 µM] | 13.0% | u
Cc1cccc(CC2CC(=O)N(c3ccc([N+](=O)[O-])cc3)C2=O)c1 (centres undefined) | -14.8% | 9.4% | -2.5% | -5.2% | 22.9% | -25.4%
Cc1ccc2c(c1)cc(CN(Cc1cccs1)C(=O)c1ccco1)c1nnnn12 | 28.2µM* | 2.3% | 8.44µM* | 10.2%[59 µM] | u | 1.5%
CCCCCCCCCCCCCC[N+](C)(C)C | x | 11.2µM* | x | -1.2%[12.7 µM] | x | x
COc1ccc(NS(=O)(=O)c2cc(C(=O)N3CCN(C/C=C/c4ccccc4)CC3)ccc2C)cc1 | u | x | -7.7% | 14.1µM* | -10.0% | 50.1µM*
CC(C)NCC(O)c1ccc(O)c(O)c1 (centres undefined) | -7.2% | -24.4% | 3.6% | 14.1µM*! | 11.1% | -26.9%
O=C(CCN1C(=O)/C(=C/c2ccc(F)cc2)SC1=S)NCCc1cnc[nH]1 | u | -13.1% | u | 28.2µM* | -25.5% | 17.8µM*
O=C(COC(=O)/C=C/c1ccc(Cl)cc1)NCCN1C(=O)CSC1=O | u | 26.7% | 16.8µM* | -25.9% | u | -12.4%
C/C(CC(=O)Nc1cccc2c1CCCC2)=N\NC(=O)c1ccccc1N | -20.9% | -1.7% | -6.3% | 9.8%[2.33 µM] | 6.2% | 13.2%
O=C(O)c1cc(S(=O)(=O)Nc2ccc3cn[nH]c3c2)ccc1Cl | 89.1µM* | x | -2.7% | x | u | x
